Screening data deposited in PubChem by National Center for Advancing Translational Sciences (NCATS).
LMNA splice mod: qHTS Assay for Modulators of Lamin A Splicing; HeLa LMNA splicing GFP/RFP minigene ratio, 48 h; Potency, µM (highest dose often 46.1 µM), for inactives: top-dose ratio change, negative = inhibition, usual class: inhibitors; 200,000 compounds, 0.01% hits; active = well fitted inhibition curve with a large enough effect in the signal ratio, with a control signal flat, not every such curve was filed as active; inconclusive = small, poorly fitted or top-dose-only effect, or effect the other way, or a change in a side signal; the % refers to the signal ratio; note: potency is the fitted concentration of half-maximal effect
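Read-out is the ratio of GFP to DsRed2 object intensity, acquired by 488 nm laser-scanning cytometry on HeLa lamin A-EGFP minigene reporter cells. Compound incubation 48 hrs at 37 °C in Opti-MEM with 2% FBS; DMSO 0.5% final.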
HPGD inh: qHTS Assay for Inhibitors of HPGD (15-Hydroxyprostaglandin Dehydrogenase); purified HPGD, NADH fluorescence kinetic, PGE2 substrate; Potency, µM, inactives show top-dose activity change, negative = inhibition, actives largely listed as inhibitors; 150,000 compounds, 4.3% hits; 15-hydroxyprostaglandin dehydrogenase [NAD(+)] (Homo sapiens), P15428; note: potency is the fitted concentration of half-maximal effect
Target sequence (P15428 whole entry, looked up): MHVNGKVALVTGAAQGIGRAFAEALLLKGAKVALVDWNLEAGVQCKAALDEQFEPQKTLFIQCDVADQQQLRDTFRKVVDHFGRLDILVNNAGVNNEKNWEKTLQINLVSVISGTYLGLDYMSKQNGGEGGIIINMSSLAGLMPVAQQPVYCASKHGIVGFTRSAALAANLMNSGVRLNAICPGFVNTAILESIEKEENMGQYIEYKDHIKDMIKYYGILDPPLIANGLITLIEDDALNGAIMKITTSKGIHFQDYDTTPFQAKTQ
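20 nM HPGD preincubated 15 min at room temperature with compound in 50 mM Tris-HCl pH 8, 0.01% Tween 20. Started with 1 mM NAD+ and 30 uM prostaglandin E2; NADH fluorescence (360/450 nm) read 5 times over 30-s intervals, last minus first.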
ALDH1A1 inh: qHTS Assay for Inhibitors of Aldehyde Dehydrogenase 1 (ALDH1A1). Purified ALDH1A1, NADH fluorescence, propionaldehyde substrate. Aldehyde dehydrogenase 1A1 (Homo sapiens), P00352. 220,000 compounds, 7.3% hits. Potency, µM (titrated, usually from 75.3 µM), for the others: top-dose activity, negative = inhibition, usual class: inhibitors;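 note: potency is the fitted concentration of half-maximal effect; plate controls were no enzyme wells and a reference inhibitor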
Target sequence (P00352 whole entry, looked up): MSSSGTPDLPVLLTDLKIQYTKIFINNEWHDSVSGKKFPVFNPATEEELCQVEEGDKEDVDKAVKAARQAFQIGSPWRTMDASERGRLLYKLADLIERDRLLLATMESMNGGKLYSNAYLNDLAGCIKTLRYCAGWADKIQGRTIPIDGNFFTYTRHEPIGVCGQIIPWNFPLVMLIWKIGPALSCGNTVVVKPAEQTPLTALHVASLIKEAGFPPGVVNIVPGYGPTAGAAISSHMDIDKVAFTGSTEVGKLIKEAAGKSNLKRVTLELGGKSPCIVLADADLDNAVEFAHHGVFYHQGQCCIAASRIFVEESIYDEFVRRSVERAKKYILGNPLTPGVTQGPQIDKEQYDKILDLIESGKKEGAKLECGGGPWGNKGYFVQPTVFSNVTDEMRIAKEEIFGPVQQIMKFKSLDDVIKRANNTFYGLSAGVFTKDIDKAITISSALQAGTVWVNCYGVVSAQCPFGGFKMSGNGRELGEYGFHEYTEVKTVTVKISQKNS
PNC inhibitor: High Content Assay for Compounds that inhibit the Assembly of the Perinucleolar Compartment; activity change (PNC), negative = inhibition, % at 10 µM; 140,000 compounds, 3.1% hits; PC3M PTB-GFP, PNC prevalence imaging, 16 h; hits give low values;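 active = readout at or below -70, meaning at least 70% loss of cells showing the perinucleolar compartment, a nuclear body marking cancer cells; inconclusive = readout between -30 and a set limit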;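 note: plate controls were DMSO wells for no effect and camptothecin positive control wells for full effect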
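Compounds are pinned in duplicate onto adhered PC3M cells stably expressing GFP-tagged PTB and incubated 16 h at 37 C. Cells are then fixed, nuclei stained with Hoechst, and PNC-positive cells counted.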
12-hLO inh: qHTS Assay for Inhibitors of 12-hLO (12-human lipoxygenase) | Polyunsaturated fatty acid lipoxygenase ALOX12 (Homo sapiens), P18054 | purified 12-hLO, xylenol orange hydroperoxide absorbance | Potency, µM (top dose mostly 57.1 µM), for the others: top-dose activity change, negative = inhibition, most hits filed as inhibitors | 150,000 compounds, 0.12% hits | AID 1452, 2008; active = well fitted inhibition curve with a large enough effect; inconclusive = small, poorly fitted or top-dose-only effect; note: potency is the fitted concentration of half-maximal effect; nearly all actives have a fitted effect of over 55% in size
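Hydroperoxide output read as Fe(III)-xylenol orange absorbance, 573-to-405 nm ratio, after 30 min reaction with 40 uM arachidonic acid. Enzyme: 150 nM purified human 12hLO, 15 min compound preincubation; 25 mM Hepes pH 7.0, room temperature.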
Numbers without * were called inactive; ? = inconclusive; . = no result shown; [ ] = another dose, or the depositor's remark. A selection: hits, their analogues and other compounds. The true share with any hit is near 10%. Unless noted, calls come from the whole dose curve; as a rule, active = well fitted inhibition curve with a large enough effect (not every such curve was filed as active); inconclusive = small, poorly fitted or top-dose-only effect, or another doubt; inactive = no such curve, though single readings can be large or run the other way. Unless noted, % is set by controls: 0 for no effect and ±100 for the full control effect.

SMILES | LMNA splice mod | HPGD inh | ALDH1A1 inh | PNC inhibitor | 12-hLO inh
CN(Cc1ccccc1)S(=O)(=O)c1ccc(NC(=S)NC(=O)C2CCCCC2)cc1 | ? | -6.7% | -2.9% | -6.7 | ?
O=C(NCc1cccs1)c1ccc(N2CCCC2=O)cc1 | 13.2% | 20µM* | 1.7% | -20.3 | 3.3%
CCc1ccc2oc(-c3cc(N)ccc3O)nc2c1 | -23.8% | -16.4% | ? | -26.8 | -14.2%
CCOc1cc(/C=N\NC(N)=O)cc(Br)c1OC(C)C | -22.1% | 1.7% | -2.6% | -97.4* | 0.2%
O=C(CSc1nnnn1C1CCCCC1)NCc1ccc2c(c1)OCO2 | 4.1% | -1.8% | 14.1µM* | 14.6 | -5.7%
Cc1cccc(C)c1NC(=O)C(c1ccc([N+](=O)[O-])cc1)N(C)C(=O)c1ccccn1 (stereo not drawn) | ? | -6.1% | 0.8% | 23.8 | -2.0%
CS(=O)(=O)N(Cc1ccc(C(=O)NC2CCCC2)cc1)c1ccccc1 | . | . | -8.9% | . | .
N#CC(c1ccc(=O)[nH]n1)c1ccc(Cl)cc1Cl (stereo not drawn) | ? | . | -1.3% | . | .
COc1cccc([C@@H]2Oc3ccc(Br)cc3C(=O)[C@H]2OC(=O)N[C@H]2CCCc3ccccc32)c1 | . | -1.4% | ? | . | .
Cc1cc(C)n(CCc2nc(-c3ccc(C(C)(C)C)cc3)cs2)n1 | ? | . | ? | 24.6 | -3.5%
O=C(CN1CCCCC1)N=Nc1c(O)[nH]c2ccccc12 | . | . | 12.6µM* | . | .
O=C(NCc1ccccc1Cl)c1ccc(Br)o1 | 3.6%[46 µM] | . | ? | . | .
COc1ccccc1CN1CC[C@@]2(CCCN(C(=O)c3cc(C(F)(F)F)cc(C(F)(F)F)c3)C2)C1 | . | -17.7% | ? | . | 4.8%
CCCCCCn1c(CN2CCN(C)CC2)nc2c1c(=O)n(C)c(=O)n2C | -5.5% | -14.4% | 4.1% | -121.7* | 19.3%
Cc1ccc(C(=O)CN2CCC(NC(=O)C3CCCCC3)CC2)cc1 | 1.3% | -9.9% | 14.1µM* | 38.6 | -6.7%
Cc1cc(N2C(=O)C(O)=C(C(=O)c3cccs3)C2c2ccccc2)no1 (stereo not drawn) | 9.4% | -2.0% | -2.7% | 34.3 | 6.3%
CCCC(c1cc(C(C)(C)C)c(O)cc1C)c1cc(C(C)(C)C)c(O)cc1C | . | -19.7% | 7.3%[13.5 µM] | . | -3.6%[11.4 µM]
Cc1nn(S(=O)(=O)c2ccc(C(C)(C)C)cc2)c(C)c1S(=O)(=O)N1CCC(C)CC1 | 21.5%[46 µM] | . | . | . | .
C[C@H](Cc1ccccc1)Nc1ncnc2c1ncn2[C@@H]1O[C@H](CO)[C@H](O)[C@H]1O | ? | ? | 26.1% | . | .
Cc1nnc(SCC(=O)NCC2CCCO2)n1-c1ccccc1 (stereo not drawn) | -3.6% | -18.9% | ? | -118.1* | 3.6%
Cc1ccc(CNC(=O)CCc2cn(C)c3ccccc23)cc1 | -4.6%[46 µM] | . | . | . | .
Cc1cc(C(F)(F)F)c2c(n1)sc1c(O)cc(=O)[nH]c12 | -9.2% | -5.3% | -0.7% | -11.1 | -7.2%
Cc1cccc(CNc2cc(-c3ccccc3C)ncn2)c1 | -15.3% | 15.8µM* | ? | . | -5.9%
CC(N)(C(=O)O)c1ccc(P(=O)(O)O)cc1 (stereo not drawn) | . | . | 11.3% | . | .
On1onc2c3cc(-c4ccccc4)nc3ccc21 | ? | -12.8% | 17.8µM* | -9.1 | ?
SMILES | LMNA splice mod | HPGD inh | ALDH1A1 inh | PNC inhibitor | 12-hLO inh
CCC(CC)C(=O)Oc1c(Sc2ccccc2[N+](=O)[O-])c(C)nn1C(C)(C)C | ? | -24.9% | 2.24µM* | ? | -1.8%
Cc1nnc(SCC(=O)N2c3ccccc3CC2C)[nH]c1=O (stereo not drawn) | 1.7% | -26.1% | 11.2µM* | 46.5 | 0.2%
CC(C)(C)c1cnnn1-c1ccc(-c2csc(N)n2)cc1 | -16.4% | -28.4% | 17.8µM* | 32.8 | -0.1%
O=C(NC(NC(=S)Nc1ccc(Cl)cc1Cl)C(Cl)(Cl)Cl)c1cccc([N+](=O)[O-])c1 (stereo not drawn) | ? | -13.8% | 17.8µM* | 106.2 | ?
COc1ccc(-c2nc(-c3ccccc3)oc2Nc2c(C)cccc2C)cc1 | . | -8.4% | 0.8% | . | -1.7%
O=C(CCN1CCN(CC(=O)Nc2ccccc2Cl)CC1)Nc1ccccc1F | 0.0% | -9.8% | -1.2% | -22.2 | 2.7%
Cc1cc(C)nc(SCC(=O)N/N=C/c2cc(C)n(-c3ccccc3C)c2C)n1 | ? | -14.3% | 10µM* | 8.3 | -1.6%
COCCCNC(=O)CN1C(=O)c2cccnc2Sc2ccccc21 | 3.8%[46 µM] | . | . | . | .
CC(C)Cn1c(-c2ccccc2)nc(=S)c2c1CCCC2 | -4.0% | -5.4% | -13.5% | -5.0 | -4.2%
CCOC(=O)c1sc(NC(=O)c2ccccc2)cc1C | 9.3% | ? | ? | 17.3 | 2.2%
Cc1ccccc1-n1nc(C(=O)c2cccs2)cc(-c2nc3ccccc3[nH]2)c1=N | -4.7% | -10.0% | 2.7% | -100.0* | 0.3%
N#CC(Nc1ccccc1)c1ccccc1OCc1ccccc1 (stereo not drawn) | ? | -15.5% | 17.8µM* | -6.3 | -2.8%
CCc1cc(C(=O)O)c(NC(=O)C(c2ccccc2)c2ccccc2)s1 | -10.6% | -1.3% | 12.6µM* | -2.8 | -1.0%
CCOC(=O)/C(=C/c1ccccc1)NC(=O)c1ccco1 | -12.6% | -8.9% | -7.5% | -81.4* | -6.7%
Nc1cccc2c1C(=O)N(CC(=O)NC13CC4CC(CC(C4)C1)C3)C2=O | 4.7%[46 µM] | . | ? | . | .
COc1ccc(-c2csc(CCN3N=C(C)CC3=O)n2)cc1 | . | . | 2µM* | . | .
S=c1nc[nH]c2c1ncn2C1CCCO1 (stereo not drawn) | ? | . | 12.6µM* | . | .
CCS(=O)(=O)N1CCN(c2ccccc2F)CC1 | 9.3% | 1.0% | 1.4% | 14.4 | -2.6%
CCNC(=S)NNC(=O)c1cccnc1 | -3.8% | -5.7% | 2.2% | -7.1 | 5.7%
COCCNCC(=O)N1CCCCCC1 | ? | . | 3.98µM* | . | .
CCc1ccc(N(C)S(=O)(=O)c2ccc3[nH]cc(C(=O)NCC4CCCO4)c(=O)c3c2)cc1 (stereo not drawn) | 8.8%[46 µM] | . | . | . | .
CC(=O)Nc1ccc(S(=O)(=O)Oc2ccc(C=O)cc2)cc1 | 8.7% | -13.2% | 28.2µM* | 44.5 | -3.0%
Cc1cc(/C=C2/NC(=O)NC2=O)c(C)n1-c1sc2c(c1C#N)CCCC2 | ? | 17.8µM* | 12.6µM* | ? | -19.8%
CC(=O)c1ccccc1NS(=O)(=O)c1cc2c(cc1C)NC(=O)CO2 | 7.5%[46 µM] | . | . | . | .
